The source made the active and inactive calls.
Key:
[1] = test system: Plasmodium falciparum Sir2 (PF13_0152, Sir2A); assay: pfSir2 binders on small-molecule microarrays, primary screen, biochemical, small-molecule microarray, 635 nm fluorescence (AID 1098); conditions: small-molecule microarray binding, fluorescence 635 nm; higher = more signal;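 also: score merges spot fluorescence intensity with its signal-to-noise ratio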
[2] = small-molecule microarray binders of probe aDKK1, primary screen, biochemical, biotinylated probe, 635/667 nm fluorescence (AID 1099); conditions: higher = more signal;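 also: score merges 667nm spot fluorescence with signal to noise across triplicate slides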
[3] = small-molecule microarray binders of probe aCHRDL2, primary screen, biochemical, biotinylated probe, 635/667 nm fluorescence (AID 1100); conditions: higher = more signal
[4] = splicing luciferase reporter signal modulators, primary screen, spliceosome inhibition project, cell-based, HEK293, splice +/- reporter (AID 1101); conditions: luminescence, 24 h, higher = more signal, called active from +8 up or from −8 down;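 also: HEK293 cells carrying a splicing-competent luciferase reporter gene; test concentration not given here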
[5] = molecular target: Fibroblast growth factor 10 (Homo sapiens) (UniProt O15520); assay: FGF10 binders on small-molecule microarrays, primary screen, biochemical, small-molecule microarray, 635 nm fluorescence (AID 1102); conditions: FGF10 binding, fluorescence 635 nm, higher = more signal
Fibroblast growth factor 10 (Homo sapiens), sequence (O15520 whole entry, looked up): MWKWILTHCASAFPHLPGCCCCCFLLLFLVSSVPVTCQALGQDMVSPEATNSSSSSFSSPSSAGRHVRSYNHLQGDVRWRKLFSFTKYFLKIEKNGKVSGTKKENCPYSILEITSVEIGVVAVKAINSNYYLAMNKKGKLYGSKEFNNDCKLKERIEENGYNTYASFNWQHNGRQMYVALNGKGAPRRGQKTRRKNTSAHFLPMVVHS

[6] = test system: glycogen synthase kinase-3 (GSK3A per assay name; protocol says GSK3B); assay: GSK3 binders on small-molecule microarrays, primary screen, biochemical, small-molecule microarray, 635 nm fluorescence, GSK3A (AID 1103); conditions: small-molecule microarray binding, fluorescence 635 nm; higher = more signal; also: the record names both GSK3A and GSK3B
[7] = molecular target: Epidermal growth factor receptor (Homo sapiens) (UniProt P00533); assay: EGFR binders on small-molecule microarrays, primary screen, biochemical, small-molecule microarray, 635 nm fluorescence (AID 1104); conditions: EGFR binding, higher = more signal;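 also: score merges 667 nm emission intensity with spot signal to noise over triplicate slides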
Epidermal growth factor receptor (Homo sapiens), sequence (P00533 whole entry, looked up): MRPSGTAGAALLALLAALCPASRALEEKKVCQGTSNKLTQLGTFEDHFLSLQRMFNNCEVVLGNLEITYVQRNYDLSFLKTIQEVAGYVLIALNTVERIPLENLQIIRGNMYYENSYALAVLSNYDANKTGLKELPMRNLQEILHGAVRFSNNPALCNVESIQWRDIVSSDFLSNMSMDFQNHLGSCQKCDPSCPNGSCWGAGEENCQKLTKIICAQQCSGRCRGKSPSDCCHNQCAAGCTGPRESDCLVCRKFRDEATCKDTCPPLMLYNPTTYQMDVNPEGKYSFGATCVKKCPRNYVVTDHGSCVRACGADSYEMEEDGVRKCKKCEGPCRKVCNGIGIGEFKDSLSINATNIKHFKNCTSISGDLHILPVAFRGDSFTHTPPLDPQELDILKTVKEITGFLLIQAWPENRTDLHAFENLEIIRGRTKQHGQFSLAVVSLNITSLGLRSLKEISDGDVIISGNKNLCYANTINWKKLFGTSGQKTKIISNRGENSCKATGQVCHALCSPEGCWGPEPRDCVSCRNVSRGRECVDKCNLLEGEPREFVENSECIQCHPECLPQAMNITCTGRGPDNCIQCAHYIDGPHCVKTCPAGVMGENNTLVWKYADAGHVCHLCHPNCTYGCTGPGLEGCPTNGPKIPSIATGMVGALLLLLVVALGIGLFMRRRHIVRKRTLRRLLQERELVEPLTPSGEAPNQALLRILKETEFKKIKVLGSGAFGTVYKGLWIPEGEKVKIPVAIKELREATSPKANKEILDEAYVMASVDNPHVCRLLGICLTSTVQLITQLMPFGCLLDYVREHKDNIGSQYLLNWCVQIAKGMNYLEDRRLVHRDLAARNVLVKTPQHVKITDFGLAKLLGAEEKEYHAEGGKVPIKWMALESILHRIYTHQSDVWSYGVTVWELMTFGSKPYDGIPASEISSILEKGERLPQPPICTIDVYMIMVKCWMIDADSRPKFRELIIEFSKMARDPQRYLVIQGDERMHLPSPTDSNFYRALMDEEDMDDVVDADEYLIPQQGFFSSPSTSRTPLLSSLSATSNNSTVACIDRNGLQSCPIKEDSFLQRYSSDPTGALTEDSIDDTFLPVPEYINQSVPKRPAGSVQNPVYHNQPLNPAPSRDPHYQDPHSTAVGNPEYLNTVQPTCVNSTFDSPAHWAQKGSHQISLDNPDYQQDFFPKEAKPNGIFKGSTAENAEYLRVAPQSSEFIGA

[8] = molecular target: Follistatin-related protein 3 (Homo sapiens) (UniProt O95633); assay: FSTL3 binders on small-molecule microarrays, primary screen, biochemical, small-molecule microarray, 635 nm fluorescence (AID 1105); conditions: FSTL3 binding, higher = more signal;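 also: score merges emission near 667 nm and signal to noise per printed spot across three slides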
Follistatin-related protein 3 (Homo sapiens), sequence (O95633 whole entry, looked up): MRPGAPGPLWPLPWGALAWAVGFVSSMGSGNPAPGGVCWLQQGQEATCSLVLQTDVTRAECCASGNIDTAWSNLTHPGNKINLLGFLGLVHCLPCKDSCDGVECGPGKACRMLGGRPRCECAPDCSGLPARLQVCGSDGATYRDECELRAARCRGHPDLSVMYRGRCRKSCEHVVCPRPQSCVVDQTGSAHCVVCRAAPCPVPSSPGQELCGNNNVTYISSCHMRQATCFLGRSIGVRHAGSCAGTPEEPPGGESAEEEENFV

[9] = molecular target: Dickkopf-related protein 1 (Homo sapiens) (UniProt O94907); assay: DKK1 binders on small-molecule microarrays, primary screen, biochemical, small-molecule microarray, 635 nm fluorescence scan (AID 1106); conditions: DKK1 binding, higher = more signal;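 also: score merges emission near 667 nm with signal to noise over three replicate slides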
Dickkopf-related protein 1 (Homo sapiens), sequence (O94907 whole entry, looked up): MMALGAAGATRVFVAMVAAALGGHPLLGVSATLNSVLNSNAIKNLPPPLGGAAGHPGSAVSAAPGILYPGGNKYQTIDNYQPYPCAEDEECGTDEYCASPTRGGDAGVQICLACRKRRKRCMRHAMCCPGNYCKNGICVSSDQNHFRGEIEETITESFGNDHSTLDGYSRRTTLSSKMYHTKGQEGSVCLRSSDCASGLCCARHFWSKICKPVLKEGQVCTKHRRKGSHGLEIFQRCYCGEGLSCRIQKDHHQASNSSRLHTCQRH

[10] = test system: Inhibin beta A chain (activin A); assay: INHBA (activin A) binders on microarrays, primary screen, biochemical, small-molecule microarray, 635 nm fluorescence scan (AID 1107); conditions: small-molecule microarray binding, higher = more signal;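 also: mouse activin A protein probed at 4.33 µg/mL on printed slides; score merges bound-protein fluorescence near 667 nm with spot signal-to-noise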
[11] = test system: Human papillomavirus type 1a protein E7 (residues 44-93); assay: HPV1a E7 fragment binders on microarrays, primary screen, biochemical, small-molecule microarray, residues 44-93, 635 nm fluorescence (AID 1108); conditions: small-molecule microarray binding, fluorescence 635 nm; higher = more signal;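 also: E7 fragment applied at 1 µg/mL in TBST for 1 h at 4 C; score combines spot fluorescence with its signal to noise ratio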
[12] = modulators of HCV replicon luciferase signal, primary screen, HCV replication inhibitor project, Huh7 cells, luciferase reporter (AID 1109); conditions: 48 h, higher = more signal;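 also: huh7 hepatoma cells harbouring a luciferase neomycin HCV replicon reporter; luciferase luminescence as measure of HCV replicon replication; test concentration not given here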
[13] = molecular target: Left-right determination factor 2 (Homo sapiens) (UniProt O00292); assay: LEFTY2 binders on small-molecule microarrays, primary screen, biochemical, small-molecule microarray, 635 nm fluorescence scan (AID 1110); conditions: LEFTY2 binding, higher = more signal
Left-right determination factor 2 (Homo sapiens), sequence (O00292 whole entry, looked up): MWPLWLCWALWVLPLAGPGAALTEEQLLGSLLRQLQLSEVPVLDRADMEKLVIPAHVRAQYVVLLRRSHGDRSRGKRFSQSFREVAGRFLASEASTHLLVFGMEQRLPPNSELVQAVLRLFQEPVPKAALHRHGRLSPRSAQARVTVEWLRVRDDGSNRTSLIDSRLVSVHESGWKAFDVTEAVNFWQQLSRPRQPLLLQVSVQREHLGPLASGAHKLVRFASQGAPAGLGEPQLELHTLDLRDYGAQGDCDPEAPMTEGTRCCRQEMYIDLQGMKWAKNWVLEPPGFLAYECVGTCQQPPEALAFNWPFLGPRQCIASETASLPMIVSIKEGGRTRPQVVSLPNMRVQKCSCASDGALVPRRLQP

[14] = molecular target: Calmodulin-1 (Homo sapiens) (UniProt P0DP23); assay: CALM1 binders on microarrays, EGTA buffer, profiling panel, biochemical, small-molecule microarray, Cy5-labelled CALM1 (AID 1111); conditions: Cy5-CALM1 binding fluorescence, higher = more signal;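 also: labelled calmodulin applied in Tris saline Tween buffer holding calcium plus EGTA and DTT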
[15] = molecular target: Calmodulin-1 (Homo sapiens) (UniProt P0DP23); assay: calcium-bound CALM1 binders on microarrays, profiling panel, artefact control for SMM control-protein annotation, biochemical, small-molecule microarray, Cy5-labelled CALM1, plus calcium (AID 1112); conditions: Cy5-CALM1 binding fluorescence, higher = more signal;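 also: score merges spot fluorescence with signal to noise from triplicate slides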
[16] = small-molecule microarray binders of probe aWnt5a, primary screen, biochemical, biotinylated probe, 635/667 nm fluorescence (AID 1113); conditions: higher = more signal;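 also: score merges 667 nm fluorescence intensity with signal-to-noise per printed feature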
[17] = small-molecule microarray binders of probe aShh, primary screen, biochemical, biotinylated probe, 635/667 nm fluorescence (AID 1114); conditions: higher = more signal;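 also: probe is biotin-labelled aShh protein from a stem cell growth factor screen; measures binding of labelled protein to compounds printed on the slide; score merges feature fluorescence at 667 nm with signal-to-noise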
[18] = small-molecule microarray binders of probe aNog, primary screen, biochemical, biotinylated probe, 635/667 nm fluorescence (AID 1115); conditions: higher = more signal;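 also: probe is biotinylated aNog protein used at 0.15 µg/mL for 1 h at 4 C; z-score combines 667 nm fluorescence of each spot with its signal to noise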
[19] = molecular target: Torsin-1A-interacting protein 1 (Homo sapiens) (UniProt Q5JTV8); assay: LAP1 binders from COS7 cell lysate, primary screen, small-molecule microarray, 635/667 nm fluorescence (AID 1116); conditions: COS7-hLAP1 lysate binding, 635 nm fluorescence, higher = more signal
Torsin-1A-interacting protein 1 (Homo sapiens), sequence (Q5JTV8 whole entry, looked up): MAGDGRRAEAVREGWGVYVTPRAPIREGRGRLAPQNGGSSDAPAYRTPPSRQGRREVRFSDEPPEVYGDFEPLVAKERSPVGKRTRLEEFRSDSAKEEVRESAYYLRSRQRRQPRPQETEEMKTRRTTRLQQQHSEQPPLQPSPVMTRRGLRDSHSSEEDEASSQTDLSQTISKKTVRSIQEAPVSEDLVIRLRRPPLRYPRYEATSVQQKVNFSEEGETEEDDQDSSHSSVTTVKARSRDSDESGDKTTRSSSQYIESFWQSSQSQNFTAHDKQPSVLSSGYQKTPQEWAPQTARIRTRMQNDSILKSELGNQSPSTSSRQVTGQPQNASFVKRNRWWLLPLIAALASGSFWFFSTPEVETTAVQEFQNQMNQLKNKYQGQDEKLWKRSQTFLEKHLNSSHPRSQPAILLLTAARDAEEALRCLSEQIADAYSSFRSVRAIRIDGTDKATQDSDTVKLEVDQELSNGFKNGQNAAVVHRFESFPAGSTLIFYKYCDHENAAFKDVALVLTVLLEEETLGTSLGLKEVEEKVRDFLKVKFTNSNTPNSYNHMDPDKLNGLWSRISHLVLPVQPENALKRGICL

[20] = molecular target: Alpha-bungarotoxin (Bungarus multicinctus) (UniProt P60615); assay: alpha-bungarotoxin binders on microarray, profiling panel, artefact control for SMM control protein annotation, biochemical, small-molecule microarray, Alexa647 label, 635/667 nm fluorescence (AID 1117); conditions: alpha-BTX-A647 binding fluorescence, higher = more signal
Alpha-bungarotoxin (Bungarus multicinctus), sequence (P60615 whole entry, looked up): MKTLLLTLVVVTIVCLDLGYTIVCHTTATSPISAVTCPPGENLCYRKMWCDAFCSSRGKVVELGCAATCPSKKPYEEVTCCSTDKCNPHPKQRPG

SMILES	composite z-score [1]	composite z-score [2]	composite z-score [3]	z-score [4]	composite z-score [5]	composite z-score [6]	composite z-score [7]	composite z-score [8]	composite z-score [9]	composite z-score [10]	composite z-score [11]	z-score [12]	composite z-score [13]	composite z-score [14]	composite z-score [15]	composite z-score [16]	composite z-score [17]	composite z-score [18]	composite z-score [19]	composite z-score [20]
C=C(C(=O)CC[C@H](OC(C)=O)c1ccc(OCCO)cc1)C(C)C	-0.478	-0.267	-0.906	-3.58 (inactive)	1.37	-0.479	0.982	0.876	2.01	-0.0025	-0.268	-4.11	1.03	-0.189	-1.39	-0.1	-0.0157	-0.0965	0.949	1.05
O=c1oc(-c2ccccc2)nc2cc(Br)ccc12	0.486	-0.184	-0.493	-0.288 (inactive)	0.312	0.838	0.448	0.582	0.508	-0.0295	0.55	-1.04	0.69	-0.0114	-0.427	-0.117	-0.221	-0.221	0.503	0.318
COC(=O)c1c(CC[C@@H](CO)NC(=O)N[C@@H](Cc2ccccc2)Cn2cc(C3(O)CCCCC3)nn2)oc(C(C)=O)c1C(=O)OC	0.893	-0.27	-0.328	-2.62 (inactive)	1.31	0.819	0.346	0.873	0.514	0.382	1.28	-1.47	0.693	0.267	-0.36	-0.096	-0.142	-0.449	0.639	0.519
O=C/C=C/c1ccc2c(c1)OCO2	0.229	-0.295	-0.475	-0.675 (inactive)	0.562	0.469	0.614	0.506	0.486	1.25	0.283	0.301	0.528	-1.18	-0.755	-0.0748	-0.35	-0.441	0.122	0.591
COC(=O)c1ccc(C(O)C2C=CC3C(=O)N(c4ccccc4)C(=O)C3N2Nc2ccc(C#N)cc2)o1 (stereo not given)	0.969	0.51	0.669	1.28 (inactive)	0.989	0.137	0.219	0.311	-0.0752	0.961	1.18	-0.133	0.196	-0.118	-0.637	0.0136	0.582	0.363	0.681	-0.187
CCOC(=O)C[C@H]1[C@H](OC(=O)c2ccccc2-c2ccccc2)[C@@H](NC(=O)Cc2ccc(OC)cc2)c2cc(OCCCO)ccc2N1C(=O)c1ccccc1	-0.394	-0.236	-0.0402	-0.258 (inactive)	0.225	-1.28	0.192	-0.0572	0.232	0.34	0.0712	-2.08	-0.3	-0.0521	-0.317	-0.0519	-0.327	-0.443	0.246	-0.0826
COCCOC(=O)N1C(=O)[C@@]2(c3cc(C#CCC(C(=O)OC)C(=O)OC)ccc31)[C@H](c1ccccc1OCCO)N1[C@H](c3ccccc3)[C@H](c3ccccc3)OC(=O)[C@H]1[C@@H]2C(=O)N1CCc2cc(OC)c(OC)cc2C1	1.24	0.176	-0.131	-0.988 (inactive)	1.16	1.33	0.99	1.3	1.42	0.645	1.2	-1.79	0.958	1.54	0.0013	-0.363	-0.148	-0.289	0.496	0.942
C=CCC(OC(C)=O)[C@@H]1[C@@H](N(Cc2ccc(-c3cccc(C(F)(F)F)c3)o2)C(=O)c2ccc(C)cc2)c2cc(OCCCO)ccc2N1C(=O)c1ccc(-c2ccccc2)cc1 (stereo not given in full)	0.44	-0.0544	0.0823	-0.714 (inactive)	0.0825	-1	-0.0697	0.473	-0.0581	1.23	-0.734	-0.094	-0.0524	-0.201	-0.147	-0.124	-0.16	-0.363	-0.178	-0.286

— PubChem BioAssay
